Laboratory results published in PubChem BioAssay (NCATS).
Inconclusive results are not listed. Calls of active or inactive are those of the source. Calls come from the whole dose curve; as a rule, active = well fitted curve in the direction sought with a large enough effect; inconclusive = small, poorly fitted or top-dose-only effect, or another doubt; inactive = no such curve, though single readings can be large; an effect the other way counts as inactive or inconclusive.

Experiments:
[1] = Quantitative High-Throughput drug screen in 47 multiple myeloma cell lines against the NCATS MIPE library collection: MOLP8_DSMZ cell viability assay (AID 1918977); note: nearly all actives have a fitted effect of over 45% in size
How it was run: (§1)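 Plated at 500 cells per well, myeloma lines received MIPE 4.0 compounds by pin tool. Following 48 h culture at 37 °C, CellTiter-Glo luminescence gave viability relative to DMSO and media-only controls.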

[2] = Quantitative High-Throughput drug screen in 47 multiple myeloma cell lines against the NCATS MIPE library collection: NCIH929_DSMZ cell viability assay (AID 1918978); note: nearly all actives have a fitted effect of over 35% in size
How it was run: as §1

[3] = Quantitative High-Throughput drug screen in 47 multiple myeloma cell lines against the NCATS MIPE library collection: OCIMY1_PLB cell viability assay (AID 1918979); note: nearly all actives have a fitted effect of over 35% in size;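 for viability: series mostly up to about 46 µM; 100% = DMSO-only wells and 0% = cell-free media-only wells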
How it was run: as §1

[4] = Quantitative High-Throughput drug screen in 47 multiple myeloma cell lines against the NCATS MIPE library collection: MM1R_ATCC cell viability assay (AID 1918981); note: nearly all actives have a fitted effect of over 35% in size
How it was run: as §1

[5] = Quantitative High-Throughput drug screen in 47 multiple myeloma cell lines against the NCATS MIPE library collection: LP1_DSMZ cell viability assay (AID 1918982); note: nearly all actives have a fitted effect of over 35% in size
How it was run: as §1

[6] = Quantitative High-Throughput drug screen in 47 multiple myeloma cell lines against the NCATS MIPE library collection: KMS28PE_JCRB cell viability assay (AID 1918983); note: nearly all actives have a fitted effect of over 35% in size
How it was run: as §1

[7] = Quantitative High-Throughput drug screen in 47 multiple myeloma cell lines against the NCATS MIPE library collection: KMS34_JCRB cell viability assay (AID 1918985); note: nearly all actives have a fitted effect of over 40% in size
How it was run: as §1

[8] = Quantitative High-Throughput drug screen in 47 multiple myeloma cell lines against the NCATS MIPE library collection: SKMM1_PLB cell viability assay (AID 1919863); conditions: SKMM1 myeloma viability, CellTiter-Glo ATP, 48 h; viability: stronger effect = lower value; note: nearly all actives have a fitted effect of over 35% in size; for viability: series mostly up to about 46 µM
How it was run: as §1

[9] = Quantitative High-Throughput drug screen in 47 multiple myeloma cell lines against the NCATS MIPE library collection: XG1_PLB cell viability assay (AID 1919866); note: nearly all actives have a fitted effect of over 35% in size
How it was run: as §1

[10] = Quantitative High-Throughput drug screen in 47 multiple myeloma cell lines against the NCATS MIPE library collection: UTMC2_PLB cell viability assay (AID 1919868); conditions: CellTiter-Glo ATP luminescence, 48 h; viability (% of DMSO control): at 45.8 µM; note: nearly all actives have a fitted effect of over 55% in size;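 for viability (% of DMSO control): 100% = DMSO-only wells and 0% = media-only wells without cells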
How it was run: as §1

[11] = Quantitative High-Throughput drug screen in 47 multiple myeloma cell lines against the NCATS MIPE library collection: PE2_PLB cell viability assay (AID 1919869); note: nearly all actives have a fitted effect of over 35% in size
How it was run: as §1

[12] = Quantitative High-Throughput drug screen in 47 multiple myeloma cell lines against the NCATS MIPE library collection: PCM6_Riken cell viability assay (AID 1919870); note: nearly all actives have a fitted effect of over 30% in size
How it was run: as §1

[13] = Quantitative High-Throughput drug screen in 47 multiple myeloma cell lines against the NCATS MIPE library collection: OCIMY5_PLB cell viability assay (AID 1918988); note: nearly all actives have a fitted effect of over 65% in size
How it was run: as §1

[14] = Quantitative High-Throughput drug screen in 47 multiple myeloma cell lines against the NCATS MIPE library collection: U266_ATCC cell viability assay (AID 1919864); note: nearly all actives have a fitted effect of over 35% in size;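 for viability (% of DMSO control): 0% = media-only wells without cells and 100% = DMSO-only wells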
How it was run: as §1

[15] = Quantitative High-Throughput drug screen in 47 multiple myeloma cell lines against the NCATS MIPE library collection: XG6_PLB cell viability assay (AID 1919865); note: nearly all actives have a fitted effect of over 40% in size
How it was run: as §1

[16] = Quantitative High-Throughput drug screen in 47 multiple myeloma cell lines against the NCATS MIPE library collection: MM1S_ATCC cell viability assay (AID 1918980); note: nearly all actives have a fitted effect of over 45% in size
How it was run: as §1

[17] = Quantitative High-Throughput drug screen in 47 multiple myeloma cell lines against the NCATS MIPE library collection: OCIMY7_PLB cell viability assay (AID 1918987); note: nearly all actives have a fitted effect of over 65% in size
How it was run: as §1

[18] = Quantitative High-Throughput drug screen in 47 multiple myeloma cell lines against the NCATS MIPE library collection: OPM1_PLB cell viability assay (AID 1918989); note: nearly all actives have a fitted effect of over 40% in size
How it was run: as §1

[19] = Quantitative High-Throughput drug screen in 47 multiple myeloma cell lines against the NCATS MIPE library collection: L363_DSMZ cell viability assay (AID 1918984); note: nearly all actives have a fitted effect of over 40% in size
How it was run: as §1

[20] = Quantitative High-Throughput drug screen in 47 multiple myeloma cell lines against the NCATS MIPE library collection: VP6_DJ cell viability assay (AID 1919867); note: nearly all actives have a fitted effect of over 40% in size
How it was run: as §1
Potency is the fitted concentration of half-maximal effect.

C[C@]12CC[C@H](O)CC1=CC[C@H]1[C@H]3CCC(=O)[C@@]3(C)CC[C@@H]12
active: Potency [9] 7430 nM | Potency [12] 16600 nM
inactive: Potency [1] | Potency [2] | Potency [3] | Potency [4] | Potency [5] | Potency [6] | Potency [7] | viability [8] 106% | Potency [10] | Potency [11]

CC(C)[C@H]1C(=O)N[C@H](CO)Cc2c[nH]c3cccc(c23)N1C
inactive: Potency [2] | Potency [3] | Potency [4] | Potency [7] | Potency [13] | Potency [14] | Potency [9]
active: Potency [1] 166 nM | Potency [6] 264 nM | Potency [15] 93.5 nM | Potency [12] 264 nM

C1=C2CCCN[C@H]2[C@@H]2C[C@H]1[C@@H]1CCCCN1C2
inactive: Potency [1] | Potency [2] | Potency [3] | Potency [16] | Potency [4] | Potency [5] | Potency [6] | Potency [7] | Potency [17] | Potency [13] | Potency [18] | viability [8] 99.4% | Potency [14] | Potency [15] | Potency [9] | Potency [10] | Potency [11] | Potency [12]

c1ccc2c(CN3CCNCC3)cccc2c1
inactive: Potency [1] | Potency [2] | Potency [3] | Potency [16] | Potency [4] | Potency [5] | Potency [6] | Potency [7] | Potency [13] | viability [8] 106% | Potency [14] | Potency [15] | Potency [9] | Potency [12]

NC1CC1c1ccccc1 (configuration not stated)
inactive: Potency [1] | Potency [2] | Potency [3] | Potency [16] | Potency [17] | Potency [18] | Potency [14] | Potency [15] | Potency [9] | Potency [10] | Potency [11] | Potency [12]

CO[C@H]1CCC(O[C@H]2C[C@H]([C@]3(C)CC[C@]4(C[C@H](O)[C@@H](C)[C@@H]([C@@H](C)C=C(C)C(=O)[C@H](C)C[C@H](C)C(=O)O)O4)O3)O[C@]3(O[C@@H]([C@H]4O[C@@](O)(CO)[C@H](C)C[C@H]4C)C[C@H]3C)[C@H]2C)O[C@H]1C (some centres not stated)
active: Potency [1] 296 nM | Potency [2] 833 nM | Potency [3] 5260 nM | Potency [16] 296 nM | Potency [4] 1050 nM | Potency [5] 833 nM | Potency [6] 3720 nM | Potency [7] 1180 nM | Potency [17] 935 nM | Potency [13] 132 nM | Potency [8] 1180 nM | Potency [14] 296 nM | Potency [15] 418 nM | Potency [9] 1180 nM | Potency [10] 469 nM | Potency [11] 1180 nM | Potency [12] 935 nM

CC(C)(O)C=CC(=O)[C@](C)(O)[C@H]1[C@H](O)C[C@]2(C)[C@@H]3CC=C4[C@@H](C=C(O)C(=O)C4(C)C)[C@]3(C)C(=O)C[C@@]12C
active: Potency [1] 46.9 nM | Potency [2] 46.9 nM | Potency [3] 105 nM | Potency [16] 41.8 nM | Potency [4] 37.2 nM | Potency [5] 418 nM | Potency [6] 1660 nM | Potency [19] 20.9 nM | Potency [7] 33.2 nM | Potency [17] 23.5 nM | Potency [13] 46.9 nM | Potency [8] 2640 nM | Potency [14] 526 nM | Potency [15] 66.2 nM | Potency [9] 41.8 nM | Potency [20] 105 nM | Potency [10] 41.8 nM | Potency [11] 33.2 nM | Potency [12] 29.6 nM

CCN(CC)C(=O)c1ccc(C2=CC3(CCNCC3)Oc3cccc(O)c32)cc1
inactive: Potency [1] | Potency [2] | Potency [3] | Potency [6] | Potency [17] | Potency [18] | viability [8] 112% | Potency [15] | Potency [11] | Potency [12]

C[C@@H]1O[C@@H](O[C@@H]2C=C3CC[C@@H]4[C@@H](CC[C@]5(C)[C@H](c6ccc(=O)oc6)CC[C@@]45O)[C@@]3(C)CC2)[C@H](O)[C@H](O)[C@H]1O
active: Potency [1] 29.6 nM | Potency [2] 46.9 nM | Potency [3] 16.6 nM | Potency [16] 29.6 nM | Potency [4] 26.4 nM | Potency [5] 6.6 nM | Potency [6] 16.6 nM | Potency [7] 33.2 nM | Potency [17] 13.2 nM | Potency [13] 13.2 nM | Potency [18] 29.6 nM | Potency [8] 23.5 nM | Potency [14] 9.3 nM | Potency [15] 16.6 nM | Potency [11] 26.4 nM | Potency [12] 9.3 nM

COc1cc([C@@H]2c3cc4c(cc3[C@@H](O)C3COC(=O)C32)OCO4)cc(OC)c1O (some centres not stated)
active: Potency [1] 418 nM | Potency [2] 132 nM | Potency [3] 41.8 nM | Potency [16] 187 nM | Potency [4] 83.3 nM | Potency [6] 41.8 nM | Potency [7] 18.7 nM | Potency [17] 52.6 nM | Potency [13] 10.5 nM | Potency [8] 16.6 nM | Potency [15] 14.8 nM | Potency [20] 52.6 nM | Potency [10] 46.9 nM | Potency [11] 52.6 nM | Potency [12] 46.9 nM

Cc1[nH]nc2ccc(-c3cncc(OC[C@@H](N)Cc4c[nH]c5ccccc45)c3)cc12
active: Potency [1] 264 nM | Potency [2] 1050 nM | Potency [3] 1870 nM | Potency [16] 833 nM | Potency [4] 1480 nM | Potency [5] 1660 nM | Potency [6] 833 nM | Potency [7] 1320 nM | Potency [17] 26.4 nM | Potency [13] 833 nM | Potency [18] 1180 nM | Potency [8] 5900 nM | Potency [14] 83.3 nM | Potency [15] 418 nM | Potency [9] 235 nM | Potency [10] 372 nM | Potency [11] 935 nM | Potency [12] 264 nM
